Here are results for 15 compounds from PubChem BioAssay (EPA / NIEHS).

SMILES strings stand for the structures. Records with an inconclusive call do not appear. The source made the active and inactive calls. How the source made its calls: active means hit-call score of the fitted dose curve at least 0.9, where 1 is the maximum; inconclusive means response in the unintended direction; inactive means score below 0.9.

In the assay the target is AR (gene 367) (UniProt P10275). As to the kind of experiment: ACEA_AR_antagonist_80hr: ACEA Biosciences xCELLigence Real-Time Cell Analysis on Androgen Receptor Antagonism for Proliferation (AID 2283787).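 Further: 22Rv1 human prostate cancer cells with growth followed by electrical impedance; hits lower the impedance growth signal relative to DMSO.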 An outline of the steps: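 Impedance-based real-time growth of 22Rv1 prostate cells, read 80 h after dosing. Eight concentrations, 1:4 series, top 100 uM final (0.5% DMSO), n = 2; signal decrease scored against DMSO.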
Sequence of AR (gene 367) (P10275 whole entry, looked up): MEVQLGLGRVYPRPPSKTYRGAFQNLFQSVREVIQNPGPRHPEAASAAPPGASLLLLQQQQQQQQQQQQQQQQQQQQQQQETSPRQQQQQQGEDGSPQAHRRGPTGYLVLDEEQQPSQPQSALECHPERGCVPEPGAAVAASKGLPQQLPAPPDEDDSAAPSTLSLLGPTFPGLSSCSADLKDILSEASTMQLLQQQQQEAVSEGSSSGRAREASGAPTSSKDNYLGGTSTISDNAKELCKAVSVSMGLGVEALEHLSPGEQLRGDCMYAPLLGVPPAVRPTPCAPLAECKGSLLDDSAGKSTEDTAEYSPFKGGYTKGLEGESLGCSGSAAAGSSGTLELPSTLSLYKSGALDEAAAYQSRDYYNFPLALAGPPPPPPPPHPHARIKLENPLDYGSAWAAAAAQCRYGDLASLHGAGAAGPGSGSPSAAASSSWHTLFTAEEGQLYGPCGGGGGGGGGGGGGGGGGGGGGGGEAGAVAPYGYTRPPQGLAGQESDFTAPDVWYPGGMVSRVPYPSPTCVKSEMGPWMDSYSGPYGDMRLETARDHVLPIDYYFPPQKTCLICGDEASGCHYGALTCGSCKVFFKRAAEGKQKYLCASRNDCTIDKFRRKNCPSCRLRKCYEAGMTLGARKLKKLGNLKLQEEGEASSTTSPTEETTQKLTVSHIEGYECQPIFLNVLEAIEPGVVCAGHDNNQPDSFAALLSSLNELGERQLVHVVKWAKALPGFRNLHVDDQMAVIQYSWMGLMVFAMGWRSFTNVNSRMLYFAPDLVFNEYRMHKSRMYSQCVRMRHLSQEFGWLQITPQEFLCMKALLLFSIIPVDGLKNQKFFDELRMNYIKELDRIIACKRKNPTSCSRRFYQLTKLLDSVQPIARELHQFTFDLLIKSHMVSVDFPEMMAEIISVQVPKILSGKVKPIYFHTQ
Regarding `Cc1cc(N=Nc2ccccc2C)ccc1N`, the half-maximal activity concentration (AC50) was 52.6 µM (active).

`CC(C)N(Cc1ccccc1)C(=O)C(C)(C)C`: the call was inactive.

For the compound `C[N+](C)(C)CC1CO1` (stereo not given), the result was inactive.

As for `C[C@]12C=CC3=C4CCC(=O)C=C4CC[C@H]3[C@@H]1CC[C@@H]2O`, the outcome was inactive.

On to `CO[C@@H]1[C@H](OC(=O)NC(=O)CCl)CC[C@]2(CO2)[C@H]1[C@@]1(C)O[C@@H]1CC=C(C)C`, for which the AC50 was 12.6 µM (active).

As to `O=[N+]([O-])C(Br)(CO)CO`, the concentration at half-maximal activity (AC50) was 30.6 µM (active).

As for `O=C(Nc1ccccc1)c1ccccc1I`, the result was inactive.

For the compound `CC(C)(OOC(C)(C)c1ccccc1)c1ccccc1`, the AC50 was 26.6 µM (active).

For `O=C1CCCO1`, the outcome was inactive.

Take `Nc1ccc(Cl)cc1N`: the AC50 was 50 µM (active).

Regarding `CC(C)(O)c1cnn2c(-c3ccc(F)c(-c4c(F)cccc4C#N)c3)cnc2n1`, the AC50 was 57.9 µM (active).

Consider `CNC(=O)Oc1cccc2c1OC(C)(C)C2`, for which the call was inactive.

As to `Nc1ccc([N+](=O)[O-])cc1`, the AC50 is 22 µM (active).

For `COC(=O)Nc1nc2ccccc2[nH]1`, the half-maximal activity concentration (AC50) is 19.6 µM (active).

With `CCNS(=O)(=O)C(F)(F)C(F)(F)C(F)(F)C(F)(F)C(F)(F)C(F)(F)C(F)(F)C(F)(F)F`, the outcome was inactive.
